Laboratory results as given in PubChem BioAssay (EPA / NIEHS).
Calls of active or inactive are those of the source. Rule for the calls: active = hit-call score of the fitted dose curve at least 0.9, where 1 is the maximum; inactive = score below 0.9.

How the values were obtained:
Settings in all cases: mRNA level, 48 h; actives raise or lower the signal
[1] = read-out: Lipoprotein lipase (LPL), LPL (gene 4023); test: LTEA_HepaRG_LPL: Life Technologies and Expression Analysis (LTEA) Assay for Lipoprotein lipase (LPL) using HepaRG (AID 2283515)
Method in brief: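 Read-out is LPL transcript level by qRT-PCR, normalized to three housekeeping genes and fitted bidirectionally against the DMSO control. Human HepaRG cells received chemicals for 48 h at up to 100 uM.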

[2] = read-out: MicroRNA 122 (MIR122), gene 406906; test: LTEA_HepaRG_MIR122: Life Technologies and Expression Analysis (LTEA) Assay for MicroRNA 122 (MIR122) using HepaRG (AID 2283516); note: the transcript read is the microRNA miR-122
Method in brief: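 HepaRG plated 48 h, switched to serum-free induction medium, then treated in duplicate for 48 h (100 uM top, half-log steps, 0.5% DMSO vehicle). RNA isolated, qRT-PCR performed, concentration-response fitted both directions relative to DMSO.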

[3] = read-out: matrix metalloproteinase-10 (MMP10), MMP10 (gene 4319); test: LTEA_HepaRG_MMP10: Life Technologies and Expression Analysis (LTEA) Assay for matrix metalloproteinase-10 (MMP10) using HepaRG (AID 2283517)
Method in brief: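 Gain or loss of MMP10 mRNA is fitted relative to the 0.5% DMSO vehicle. The human hepatic line HepaRG receives a 48-hour serum-free exposure, in duplicate, with a maximum concentration of 100 uM.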

MYC, MYC (gene 4609) = test: LTEA_HepaRG_MYC: Life Technologies and Expression Analysis (LTEA) Assay for MYC using HepaRG (AID 2283518)
Method in brief: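 Expression changes were scored by TaqMan qRT-PCR with ACTB, GAPDH and POLR2A normalization. Cultures in serum-free induction medium received duplicate 8-point concentration series, highest 100 uM, for 48 h; DMSO (0.5%) served as baseline.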

[4] = read-out: matrix metalloproteinase-3 (MMP3), MMP3 (gene 4314); test: LTEA_HepaRG_MMP3: Life Technologies and Expression Analysis (LTEA) Assay for matrix metalloproteinase-3 (MMP3) using HepaRG (AID 2283519)
Method in brief: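 HepaRG, human; 48 h dosing, 8 conc. (max 100 uM, half-log), duplicate, 0.5% DMSO. Readout: MMP3 transcript by Fluidigm TaqMan qRT-PCR, ACTB/GAPDH/POLR2A-normalised. Gain or loss fitted vs DMSO.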

[5] = read-out: Paternally Expressed 10 (PEG10), PEG10 (gene 23089); test: LTEA_HepaRG_PEG10: Life Technologies and Expression Analysis (LTEA) Assay for Paternally Expressed 10 (PEG10) using HepaRG (AID 2283520)
Method in brief: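 HepaRG, 48 h post-plating → serum-free induction medium → 48 h chemical exposure (duplicate, 8-pt, max 100 uM, half-log, 0.5% DMSO) → lysis in RLT → TaqMan qRT-PCR for PEG10, ACTB/GAPDH/POLR2A normalisation.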

[6] = read-out: Phosphatase and tensin (PTEN), PTEN (gene 5728); test: LTEA_HepaRG_PTEN: Life Technologies and Expression Analysis (LTEA) Assay for Phosphatase and tensin (PTEN) using HepaRG (AID 2283523)
Method in brief: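 Read-out is PTEN transcript level by multiplexed TaqMan qRT-PCR after 48 h chemical treatment of human HepaRG cultures in serum-free induction medium. Concentrations spanned 100 uM downward in half-log steps, 0.5% DMSO throughout; activity fitted in both directions against vehicle.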

[7] = read-out: solute carrier (SLC22A1), SLC22A1 (gene 6580); test: LTEA_HepaRG_SLC22A1: Life Technologies and Expression Analysis (LTEA) Assay for solute carrier (SLC22A1) using HepaRG (AID 2283524);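 for AC50: differentiated human HepaRG liver cells in serum-free induction medium; TaqMan qRT-PCR normalized to ACTB GAPDH and POLR2A housekeeping genes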
Method in brief: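 HepaRG (human liver line), 48 h dosing in serum-free induction medium; 8 conc., half-log down from 100 uM, 0.5% DMSO vehicle, duplicates. Endpoint: SLC22A1 mRNA, qRT-PCR, housekeeping-normalized; gain/loss fit vs DMSO.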

[8] = read-out: Pyruvate Dehydrogenase Kinase 4 (PDK4), PDK4 (gene 5166); test: LTEA_HepaRG_PDK4: Life Technologies and Expression Analysis (LTEA) Assay for Pyruvate Dehydrogenase Kinase 4 (PDK4) using HepaRG (AID 2283525)
Method in brief: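 In this multiplexed human HepaRG expression assay, cells are treated 48 h with test chemicals across an eight-point range starting at 100 uM. PDK4 mRNA changes, normalized to ACTB/GAPDH/POLR2A, are fitted in both directions relative to vehicle.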

[9] = read-out: NAD(P)H dehydrogenase [quinone] 1 (NQO1), NQO1 (gene 1728); test: LTEA_HepaRG_NQO1: Life Technologies and Expression Analysis (LTEA) Assay for NAD(P)H dehydrogenase [quinone] 1 (NQO1) using HepaRG (AID 2283526)
Method in brief: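 HepaRG, 48 h post-plating → serum-free induction medium → test chemical 48 h (duplicate, 100 uM top, half-log x8, 0.5% DMSO) → RNA isolation → qRT-PCR, ACTB/GAPDH/POLR2A normalization; bidirectional curve fit vs DMSO baseline.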

[10] = read-out: Nuclear factor erythroid 2-related factor 2 (Homo sapiens) (UniProt Q16236); test: LTEA_HepaRG_NFE2L2: Life Technologies and Expression Analysis (LTEA) Assay for Nuclear factor erythroid 2-related factor 2 (NFE2L2) Transcription Factor using HepaRG (AID 2283527);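 note: TaqMan qRT-PCR transcript level normalised to ACTB GAPDH and POLR2A housekeeping genes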
Method in brief: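 Transcript level of NFE2L2 is the read-out, measured by microfluidic TaqMan qRT-PCR and normalized to three housekeeping genes. Human HepaRG cultures received test chemical for 48 h at up to 100 uM in half-log steps. Gain or loss of signal is fitted relative to 0.5% DMSO.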

[11] = read-out: succinate dehydrogenase complex iron sulfur subunit B (SDHB), SDHB (gene 6390); test: LTEA_HepaRG_SDHB: Life Technologies and Expression Analysis (LTEA) Assay for succinate dehydrogenase complex iron sulfur subunit B (SDHB) using HepaRG (AID 2283528)
Method in brief: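 HepaRG cells (~100,000/well, plated 48 h) exposed in duplicate for 48 h in serum-free induction medium to 8-point half-log series from 100 uM in 0.5% DMSO; mRNA by qRT-PCR normalised to ACTB, GAPDH, POLR2A; bidirectional fit versus DMSO.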

[12] = read-out: Signal transducer and activator of transcription 3 (Homo sapiens) (UniProt P40763); test: LTEA_HepaRG_STAT3: Life Technologies and Expression Analysis (LTEA) Assay for Signal transducer and activator of transcription (STAT3) using HepaRG (AID 2283529)
Method in brief: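 Read-out is STAT3 mRNA level by qRT-PCR, normalized to three housekeeping genes, in human HepaRG liver cells treated for 48 h. Concentrations ran from 100 uM downward in half-log steps; curves were fitted for gain or loss relative to 0.5% DMSO.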

[13] = read-out: solute carrier (SLCO1B1), SLCO1B1 (gene 10599); test: LTEA_HepaRG_SLCO1B1: Life Technologies and Expression Analysis (LTEA) Assay for solute carrier (SLCO1B1) using HepaRG (AID 2283530)
Method in brief: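 Human HepaRG cultures treated for 48 h with an eight-concentration half-log series topping at 100 uM; SLCO1B1 measured by qRT-PCR and fitted bidirectionally relative to DMSO.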

[14] = read-out: sulfotransferase 2A1 (SULT2A1), SULT2A1 (gene 6822); test: LTEA_HepaRG_SULT2A1: Life Technologies and Expression Analysis (LTEA) Assay for sulfotransferase 2A1 (SULT2A1) using HepaRG (AID 2283531)
Method in brief: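 Gene-expression endpoint in a human liver cell line: SULT2A1 mRNA change after 48 h chemical treatment, curves fitted in both directions relative to 0.5% DMSO vehicle. Concentrations spanned eight half-log steps from 100 uM.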

[15] = read-out: Transforming Growth Factor (TGFA), TGFA (gene 7039); test: LTEA_HepaRG_TGFA: Life Technologies and Expression Analysis (LTEA) Assay for Transforming Growth Factor (TGFA) using HepaRG (AID 2283532)
Method in brief: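 HepaRG (human liver line), 48 h exposure, 8 conc. half-log down from 100 uM, 0.5% DMSO vehicle, duplicates; serum-free induction medium. TGFA mRNA by TaqMan qRT-PCR, ACTB/GAPDH/POLR2A normalization; gain/loss fit vs DMSO.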

[16] = read-out: Transforming Growth Factor (TGFB1), TGFB1 (gene 7040); test: LTEA_HepaRG_TGFB1: Life Technologies and Expression Analysis (LTEA) Assay for Transforming Growth Factor (TGFB1) Transporter using HepaRG (AID 2283533)
Method in brief: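 Eight-point concentration-response (max 100 uM, half-log) in HepaRG under serum-free induction conditions, 48 h. TGFB1 mRNA by qRT-PCR, housekeeping-normalized.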

[17] = read-out: Tumor necrosis factor receptor 1 (TNFRSF1A), TNFRSF1A (gene 7132); test: LTEA_HepaRG_TNFRSF1A: Life Technologies and Expression Analysis (LTEA) Assay for Tumor necrosis factor receptor 1 (TNFRSF1A) using HepaRG (AID 2283535)
Method in brief: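 Assay uses 48 h chemical treatment of differentiated HepaRG monolayers, tested in duplicate at eight concentrations from 100 uM downward in 0.5% DMSO. mRNA is normalized to ACTB, GAPDH and POLR2A, with induction or suppression fitted relative to vehicle.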

Measured: AC50

Chain of Nuclear factor erythroid 2-related factor 2 (Homo sapiens) (Q16236 whole entry, looked up): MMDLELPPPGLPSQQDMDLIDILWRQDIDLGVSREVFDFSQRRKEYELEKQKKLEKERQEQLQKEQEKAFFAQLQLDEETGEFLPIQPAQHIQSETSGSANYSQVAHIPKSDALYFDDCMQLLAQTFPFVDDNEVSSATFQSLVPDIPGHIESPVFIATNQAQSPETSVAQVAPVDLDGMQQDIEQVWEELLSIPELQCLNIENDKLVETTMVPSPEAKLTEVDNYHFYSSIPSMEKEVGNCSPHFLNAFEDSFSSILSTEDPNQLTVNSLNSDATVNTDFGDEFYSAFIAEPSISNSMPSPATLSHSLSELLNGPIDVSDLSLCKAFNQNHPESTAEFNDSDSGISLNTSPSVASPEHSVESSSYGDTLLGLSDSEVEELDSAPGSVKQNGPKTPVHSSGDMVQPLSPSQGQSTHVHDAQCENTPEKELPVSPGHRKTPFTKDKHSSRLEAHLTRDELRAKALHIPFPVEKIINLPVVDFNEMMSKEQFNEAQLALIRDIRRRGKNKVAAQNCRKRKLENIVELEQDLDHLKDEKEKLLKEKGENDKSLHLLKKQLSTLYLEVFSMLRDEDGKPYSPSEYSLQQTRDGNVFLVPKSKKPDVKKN
Chain of Signal transducer and activator of transcription 3 (Homo sapiens) (P40763 whole entry, looked up): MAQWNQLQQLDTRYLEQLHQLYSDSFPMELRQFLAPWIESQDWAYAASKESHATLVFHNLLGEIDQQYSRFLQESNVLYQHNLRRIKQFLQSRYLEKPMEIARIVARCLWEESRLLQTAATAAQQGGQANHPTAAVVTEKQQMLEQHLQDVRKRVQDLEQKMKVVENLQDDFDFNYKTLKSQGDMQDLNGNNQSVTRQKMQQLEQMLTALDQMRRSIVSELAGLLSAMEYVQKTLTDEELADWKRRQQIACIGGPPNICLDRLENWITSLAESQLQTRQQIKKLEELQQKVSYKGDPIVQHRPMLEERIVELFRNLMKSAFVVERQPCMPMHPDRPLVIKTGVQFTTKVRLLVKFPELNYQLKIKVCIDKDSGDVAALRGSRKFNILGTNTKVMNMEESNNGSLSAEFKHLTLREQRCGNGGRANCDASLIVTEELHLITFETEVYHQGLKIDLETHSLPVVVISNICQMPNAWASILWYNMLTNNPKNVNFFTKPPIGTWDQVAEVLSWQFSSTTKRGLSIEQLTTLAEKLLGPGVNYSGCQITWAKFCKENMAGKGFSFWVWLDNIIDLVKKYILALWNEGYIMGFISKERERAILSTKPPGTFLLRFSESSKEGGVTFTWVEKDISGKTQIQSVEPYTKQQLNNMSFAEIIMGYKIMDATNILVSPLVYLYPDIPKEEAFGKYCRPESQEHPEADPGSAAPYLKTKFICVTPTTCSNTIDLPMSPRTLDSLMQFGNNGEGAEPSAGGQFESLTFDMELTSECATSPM

CCOC(=O)NCCOc1ccc(Oc2ccccc2)cc1
inactive: [6] | [8] | [9] | [10] | [11] | [12] | [16] | [17]
active: [1] 81.6 µM | [2] 75.3 µM | [3] 50 µM | MYC, MYC (gene 4609) 79.9 µM | [4] 50 µM | [5] 29 µM | [7] 84.9 µM | [13] 93.4 µM | [14] 82.7 µM | [15] 78.6 µM

S=C([S-])NCCNC(=S)[S-].[Mn+2]
inactive: [3] | [4] | [9] | [10] | [16]
active: [1] 3.29 µM | [2] 2.03 µM | MYC, MYC (gene 4609) 8.74 µM | [5] 0.302 µM | [6] 4.48 µM | [7] 2.8 µM | [8] 5.86 µM | [11] 1.77 µM | [12] 1.94 µM | [13] 3.85 µM | [14] 3.76 µM | [15] 7.01 µM | [17] 3.32 µM

CCCCCCC(C)OC(=O)COc1nc(F)c(Cl)c(N)c1Cl (centres undefined)
inactive: all assays above
